{
  "source": "the supplement of paper PMC10037445",
  "key": {"[1]": {"test_system": "RAW-Dual", "assay": "NF-kB SEAP reporter activity, fold change vs agonist alone; cytotoxicity flag (confluency mask): cytotoxic (confluency <70% of control); higher = enhanced NF-kB activity", "procedure,_shortened": "(§1)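 Supernatant from RAW-Dual macrophages was read after 20 hours for IRF by QuantiLuc luminescence and for NF-κB by QuantiBlue absorbance at 620 nm. The cells (50,000 cells/well in DMEM, 384-well plates, 37 °C, 5% CO2) had received 50 nL of library stock by pin tool and, 1 h later, a PRR agonist. Reporter activity is expressed relative to agonist-alone wells as fold change, and wells were flagged cytotoxic if IncuCyte confluency was under 70% of agonist controls in both mask sets.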"}, "[2]": {"test_system": "RAW-Dual", "assay": "NF-kB SEAP reporter activity, fold change vs agonist alone; higher = enhanced NF-kB activity", "conditions": "library stock concentration (final ~1000-fold dilution): 10 mM", "procedure,_shortened": "as §1"}, "[3]": {"test_system": "RAW-Dual", "assay": "NF-kB SEAP reporter activity, fold change vs agonist alone; cytotoxicity flag (confluency mask): not cytotoxic; higher = enhanced NF-kB activity", "procedure,_shortened": "as §1"}, "[4]": {"conditions": "agonist: ODN 1826 (TLR9) 0.5 ug/mL"}, "[5]": {"conditions": "agonist: Pam2CSK4 (TLR2/6) 0.1 ug/mL"}, "[6]": {"conditions": "agonist: Pam3CSK4 (TLR2/1) 0.1 ug/mL"}, "[7]": {"conditions": "cytotoxicity flag (confluency mask): cytotoxic (confluency <70% of control), agonist: Imiquimod (TLR7) […]"}, "[8]": {"conditions": "cytotoxicity flag (confluency mask): cytotoxic (confluency <70% of control), agonist: MPLA (TLR4) […]"}, "[9]": {"conditions": "cytotoxicity flag (confluency mask): not cytotoxic, agonist: Imiquimod (TLR7) […]"}, "[10]": {"conditions": "cytotoxicity flag (confluency mask): not cytotoxic, agonist: MPLA (TLR4) […]"}},
  "note": "Over roughly 2,900 compounds, “NF-kB SEAP reporter activity, fold change vs agonist alone” has its median near 0.99; the highest 2% begin near 2.6. The sample holds the highest values, similar compounds and a random draw of the others, so the mix is not that of the screen.",
  "data": [
    {"smiles": "COc1cc2nc(N3CCCN(C)CC3)nc(NC3CCN(Cc4ccccc4)CC3)c2cc1OC.Cl.Cl.Cl", "note": "(library stock concentration (final ~1000-fold dilution): 10 mM)", "values": [
      {"measurement": "NF-kB SEAP reporter activity", "setting": "[1]; agonist: LPS (TLR4) 0.1 ug/mL", "result": 0.248},
      {"measurement": "NF-kB SEAP reporter activity", "setting": "[1]; [4]", "result": 0.189},
      {"measurement": "NF-kB SEAP reporter activity", "setting": "[1]; [5]", "result": 0.092},
      {"measurement": "NF-kB SEAP reporter activity", "setting": "[1]; [6]", "result": 0.13}
    ]},
    {"smiles": "COc1cc2nc(N3CCCN(C)CC3)nc(NC3CCN(Cc4ccccc4)CC3)c2cc1OC.Cl.Cl.Cl", "values": [
      {"measurement": "NF-kB SEAP reporter activity", "setting": "[2]; [7]", "result": 0.133},
      {"measurement": "NF-kB SEAP reporter activity", "setting": "[2]; [8]", "result": 0.247}
    ]},
    {"smiles": "CC(=O)OC1(C(C)=O)CCC2C3C=C(Cl)C4=CC(=O)CCC4(C)C3CCC21C", "note": "(stereo not drawn)", "values": [
      {"measurement": "NF-kB SEAP reporter activity", "setting": "[2]; [9]", "result": 1.28},
      {"measurement": "NF-kB SEAP reporter activity", "setting": "[2]; [10]", "result": 1.12}
    ]},
    {"smiles": "CC(=O)OC1(C(C)=O)CCC2C3C=C(Cl)C4=CC(=O)CCC4(C)C3CCC21C", "note": "(stereo not drawn) (library stock concentration (final ~1000-fold dilution): 10 mM)", "values": [
      {"measurement": "NF-kB SEAP reporter activity", "setting": "[3]; agonist: LPS (TLR4) 0.1 ug/mL", "result": 1.21},
      {"measurement": "NF-kB SEAP reporter activity", "setting": "[3]; [4]", "result": 1.14},
      {"measurement": "NF-kB SEAP reporter activity", "setting": "[3]; [5]", "result": 1.08},
      {"measurement": "NF-kB SEAP reporter activity", "setting": "[3]; [6]", "result": 1.16}
    ]},
    {"smiles": "CN1c2ccccc2C(=O)Nc2cnc(Nc3ccc(N4CCC(O)CC4)cc3)nc21", "note": "(library stock concentration (final ~1000-fold dilution): 10 mM)", "values": [
      {"measurement": "NF-kB SEAP reporter activity", "setting": "[3]; agonist: LPS (TLR4) 0.1 ug/mL", "result": 1.91},
      {"measurement": "NF-kB SEAP reporter activity", "setting": "[3]; [4]", "result": 1.18},
      {"measurement": "NF-kB SEAP reporter activity", "setting": "[3]; [5]", "result": 0.763},
      {"measurement": "NF-kB SEAP reporter activity", "setting": "[3]; [6]", "result": 0.946}
    ]},
    {"smiles": "Cc1nc(Nc2cnn(C3CCNCC3)c2)nc2c1N(C)C(=O)c1cc3ccccc3cc1N2C", "values": [
      {"measurement": "NF-kB SEAP reporter activity", "setting": "[2]; [7]", "result": 1.56},
      {"measurement": "NF-kB SEAP reporter activity", "setting": "[2]; [8]", "result": 2.88}
    ]},
    {"smiles": "Cc1nc(Nc2cnn(C3CCNCC3)c2)nc2c1N(C)C(=O)c1cc3ccccc3cc1N2C", "note": "(library stock concentration (final ~1000-fold dilution): 10 mM)", "values": [
      {"measurement": "NF-kB SEAP reporter activity", "setting": "[1]; agonist: LPS (TLR4) 0.1 ug/mL", "result": 3.03},
      {"measurement": "NF-kB SEAP reporter activity", "setting": "[1]; [4]", "result": 0.387},
      {"measurement": "NF-kB SEAP reporter activity", "setting": "[1]; [5]", "result": 1.11},
      {"measurement": "NF-kB SEAP reporter activity", "setting": "[1]; [6]", "result": 2.25}
    ]},
    {"smiles": "CN1c2ccccc2C(=O)Nc2cnc(Nc3ccc(N4CCC(O)CC4)cc3)nc21", "values": [
      {"measurement": "NF-kB SEAP reporter activity", "setting": "[2]; [9]", "result": 0.788},
      {"measurement": "NF-kB SEAP reporter activity", "setting": "[2]; [10]", "result": 1.02}
    ]},
    {"smiles": "Cc1ccc(Oc2ccnc3cc(-c4cnn(C5CCNCC5)c4)ccc23)cc1", "values": [
      {"measurement": "NF-kB SEAP reporter activity", "setting": "[2]; [7]", "result": 0.526},
      {"measurement": "NF-kB SEAP reporter activity", "setting": "[2]; [8]", "result": 0.922}
    ]},
    {"smiles": "Cc1ccc(Oc2ccnc3cc(-c4cnn(C5CCNCC5)c4)ccc23)cc1", "note": "(library stock concentration (final ~1000-fold dilution): 10 mM)", "values": [
      {"measurement": "NF-kB SEAP reporter activity", "setting": "[1]; agonist: LPS (TLR4) 0.1 ug/mL", "result": 0.433},
      {"measurement": "NF-kB SEAP reporter activity", "setting": "[1]; [4]", "result": 0.213},
      {"measurement": "NF-kB SEAP reporter activity", "setting": "[1]; [5]", "result": 0.181},
      {"measurement": "NF-kB SEAP reporter activity", "setting": "[1]; [6]", "result": 0.175}
    ]},
    {"smiles": "CC1CC(=O)c2c(ccc3c2C(=O)c2cccc(O)c2C3=O)C1", "note": "(stereo not drawn)", "values": [
      {"measurement": "NF-kB SEAP reporter activity", "setting": "[2]; [9]", "result": 1.02},
      {"measurement": "NF-kB SEAP reporter activity", "setting": "[2]; [10]", "result": 1.26}
    ]},
    {"smiles": "CC1CC(=O)c2c(ccc3c2C(=O)c2cccc(O)c2C3=O)C1", "note": "(stereo not drawn) (library stock concentration (final ~1000-fold dilution): 10 mM)", "values": [
      {"measurement": "NF-kB SEAP reporter activity", "setting": "[3]; agonist: LPS (TLR4) 0.1 ug/mL", "result": 1.64},
      {"measurement": "NF-kB SEAP reporter activity", "setting": "[3]; [4]", "result": 1.14},
      {"measurement": "NF-kB SEAP reporter activity", "setting": "[3]; [5]", "result": 1.09},
      {"measurement": "NF-kB SEAP reporter activity", "setting": "[3]; [6]", "result": 0.991}
    ]},
    {"smiles": "CC(NC(=O)C(NC(=O)OCc1ccccc1)C(C)C)C(=O)NC(CC(=O)O)C(=O)CF", "note": "(stereo not drawn)", "values": [
      {"measurement": "NF-kB SEAP reporter activity", "setting": "[2]; [9]", "result": 0.964},
      {"measurement": "NF-kB SEAP reporter activity", "setting": "[2]; [10]", "result": 0.934}
    ]},
    {"smiles": "CC(NC(=O)C(NC(=O)OCc1ccccc1)C(C)C)C(=O)NC(CC(=O)O)C(=O)CF", "note": "(stereo not drawn) (library stock concentration (final ~1000-fold dilution): 10 mM)", "values": [
      {"measurement": "NF-kB SEAP reporter activity", "setting": "[3]; agonist: LPS (TLR4) 0.1 ug/mL", "result": 1.23},
      {"measurement": "NF-kB SEAP reporter activity", "setting": "[3]; [4]", "result": 0.939},
      {"measurement": "NF-kB SEAP reporter activity", "setting": "[3]; [5]", "result": 0.948},
      {"measurement": "NF-kB SEAP reporter activity", "setting": "[3]; [6]", "result": 1.03}
    ]},
    {"smiles": "CCCC1CC(C(=O)NC(C(C)Cl)C2OC(SC)C(O)C(O)C2O)N(C)C1.Cl.O", "note": "(stereo not drawn)", "values": [
      {"measurement": "NF-kB SEAP reporter activity", "setting": "[2]; [10]", "result": 1.07}
    ]},
    {"smiles": "CCCC1CC(C(=O)NC(C(C)Cl)C2OC(SC)C(O)C(O)C2O)N(C)C1.Cl.O", "note": "(stereo not drawn) (library stock concentration (final ~1000-fold dilution): 10 mM)", "values": [
      {"measurement": "NF-kB SEAP reporter activity", "setting": "[3]; agonist: LPS (TLR4) 0.1 ug/mL", "result": 1.29},
      {"measurement": "NF-kB SEAP reporter activity", "setting": "[3]; [4]", "result": 0.918},
      {"measurement": "NF-kB SEAP reporter activity", "setting": "[3]; [5]", "result": 0.831},
      {"measurement": "NF-kB SEAP reporter activity", "setting": "[3]; [6]", "result": 0.973}
    ]},
    {"smiles": "O=C(Nc1cccc(Br)c1)c1cccc(S(=O)(=O)N2CCCCCC2)c1", "values": [
      {"measurement": "NF-kB SEAP reporter activity", "setting": "[2]; [9]", "result": 1.56},
      {"measurement": "NF-kB SEAP reporter activity", "setting": "[2]; [10]", "result": 1.26}
    ]},
    {"smiles": "O=C(Nc1cccc(Br)c1)c1cccc(S(=O)(=O)N2CCCCCC2)c1", "note": "(library stock concentration (final ~1000-fold dilution): 10 mM)", "values": [
      {"measurement": "NF-kB SEAP reporter activity", "setting": "[3]; agonist: LPS (TLR4) 0.1 ug/mL", "result": 0.803},
      {"measurement": "NF-kB SEAP reporter activity", "setting": "[3]; [4]", "result": 1.79},
      {"measurement": "NF-kB SEAP reporter activity", "setting": "[3]; [5]", "result": 1.02},
      {"measurement": "NF-kB SEAP reporter activity", "setting": "[3]; [6]", "result": 0.939}
    ]}
  ]
}
